Rab9 prom act – Rab9 promoter activation; Potency, µM (doses to about 9.22 µM), for the others: at the top dose activation, negative = inhibition, actives largely listed as activators; AID 485297; actives 2.8% (n = 320,000); Huh7 Rab9 promoter-luciferase reporter, luminescence, 24 h; note: % of control where 0% means no effect; nearly all actives have a fitted effect of over 60% in size
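Using Huh7 cells stably transfected with Rab9 promoter–luciferase, compounds were incubated 24 h at 37 °C, 5% CO2; luciferase luminescence was read 10 min after reagent addition.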
Luc counter – counter-screen: inhibitors of Kinase-Glo firefly luciferase; Kinase-Glo luciferase, ATP luminescence, 8 min; Potency, µM (doses to about 38.3 µM), for the others: top-dose activity change, negative = inhibition, actives largely listed as inhibitors; actives 0.28% (n = 200,000); note: % is set by controls: 0 for no effect and ±100 for the full control effect; nearly all actives have a fitted effect of over 60% in size
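Recombinant Kinase-Glo luciferase, 10 uM ATP (linear range), luciferin; imidazole pH 7.2 / KCl / MgCl2 / Tween / BSA buffer; 8 min RT; luminescence.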
SMN2 splice up – SMN2 splice variant enhancement. HEK293 SMN2-luciferase splicing reporter, luminescence, 30-36 h. Potency, µM (titrated, usually from 46.1 µM), inactives show top-dose activity change, positive = activation, actives largely listed as activators. actives 2.8% (n = 210,000). AID 1458; note: % of control where 0% means no effect; nearly all actives have a fitted effect of over 55% in size
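HEK293 cells carry an SMN2 minigene-luciferase reporter in which exon 7 inclusion puts luciferase in frame. Cells were seeded at 2000 cells/well, attached for 10-12 hours, then exposed to compounds for 30-36 hours at 37C before ONE-Glo luminescence.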
NPC1 prom act – activates the NPC1 promoter; actives 2.4% (n = 320,000); Potency, µM (doses to about 9.22 µM), without a hit: at the highest dose activation, hits mostly activators; Huh7 NPC1 promoter luciferase reporter, 24 h; AID 485313; note: % of control where 0% means no effect; nearly all actives have a fitted effect of over 60% in size
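Huh7 cells stably carrying NPC1 promoter–luciferase, plated in Opti-MEM with 10% FBS for 2 h, were exposed to compound in DMSO for 24 h at 37 °C; luciferase reagent was added for 10 min and luminescence read.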
ELG1 genotox – induces genotoxicity in HEK293T cells with luciferase-tagged ELG1 | actives 1.3% (n = 330,000) | AID 504466 | HEK293T ELG1-luciferase reporter, luminescence, 16 h | Potency, µM (top dose mostly 46 µM), without a hit: at the top dose activity change, positive = activation, most hits filed as activators; note: % of control where 0% means no effect; nearly all actives have a fitted effect of over 60% in size
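Genotoxic stress is detected as increased luminescence from luciferase-tagged ELG1 in HEK293T cells, measured with ONE-Glo after a 16 hr treatment at 37 °C.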
FLuc modulator – inhibits or activates purified firefly luciferase, miR-21 counter-screen; Potency, µM (doses to about 57.5 µM), without a hit: top-dose activity change, negative = inhibition, actives largely listed as inhibitors; actives 6.9% (n = 360,000); purified FLuc, Km substrates, luminescence inhibition;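 note: plate controls were vehicle for no effect and reference inhibitor for full effect; nearly all actives have a fitted effect of over 55% in size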
Target sequence (P08659 whole entry, looked up): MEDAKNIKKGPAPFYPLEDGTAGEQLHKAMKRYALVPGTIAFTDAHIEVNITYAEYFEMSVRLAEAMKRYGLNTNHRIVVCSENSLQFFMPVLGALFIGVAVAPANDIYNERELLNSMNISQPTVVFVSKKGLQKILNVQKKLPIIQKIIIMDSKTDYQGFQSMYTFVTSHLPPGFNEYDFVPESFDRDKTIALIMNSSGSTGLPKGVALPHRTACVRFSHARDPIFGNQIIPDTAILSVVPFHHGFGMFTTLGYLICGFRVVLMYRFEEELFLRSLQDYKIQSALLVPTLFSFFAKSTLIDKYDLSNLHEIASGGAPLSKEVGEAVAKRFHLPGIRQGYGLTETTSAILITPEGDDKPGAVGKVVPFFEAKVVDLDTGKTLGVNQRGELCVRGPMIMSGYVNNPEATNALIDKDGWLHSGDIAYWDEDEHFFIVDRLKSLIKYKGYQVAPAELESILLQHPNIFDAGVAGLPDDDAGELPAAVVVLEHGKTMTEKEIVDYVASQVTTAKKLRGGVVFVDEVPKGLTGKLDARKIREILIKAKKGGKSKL
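Biochemical qHTS of compounds, final roughly 60 µM downward over six points, against 10 nM purified firefly luciferase using Km concentrations of substrates (10 uM D-luciferin, 10 uM ATP) in Tris acetate pH 7.5 buffer; luminescence output.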
* hit, by the source's call; u = inconclusive; x = no result shown; [ ] = another dose, or the depositor's remark. A selection: hits, their analogues and other compounds. The true share with any hit is near 7.4%. Calls come from the whole dose curve; as a rule, active = well fitted curve in the direction sought with a large enough effect; inconclusive = small, poorly fitted or top-dose-only effect, or another doubt; inactive = no such curve, though single readings can be large; an effect the other way counts as inactive or inconclusive. Potency is the fitted concentration of half-maximal effect.

SMILES	Rab9 prom act	Luc counter	SMN2 splice up	NPC1 prom act	ELG1 genotox	FLuc modulator
O=C1CCC(C(=O)Nc2ccc(Cl)cc2)N1 (centres undefined)	9%	x	x	-3%	2%	7%
O=C(COC(=O)CCNS(=O)(=O)c1ccc(Cl)cc1)Nc1ccccc1OC(F)F	1%	x	x	0%	2%	4%
O=C(Cc1c[nH]c2ccccc12)NCc1ccc(Cl)cc1Cl	-3%	-1%	17%	0%	7%	21µM*
O=c1cc(C(F)(F)F)nc(-c2ccccc2)[nH]1	7%	-3%	-21%	-1%	0%	2%
COc1ccc(Nc2nccc3c2nnn3C)cc1	2.2µM*	-2%	u	1.3µM*	5.8µM*	11µM*
COc1cc2[nH]c(-c3ccc(C)cc3)cc(=O)c2cc1OC	26%	1%[39.9 µM]	u	13%	11%	13µM*
CCOC(=O)C1CCCN(C(=O)COc2ccc(S(=O)(=O)N(CC)c3ccccc3)cc2)C1 (centres undefined)	-6%	2%	-15%	-4%	-6%	-2%
Cc1ccc(NC(=O)CS(=O)(=O)c2nc(-c3ccc(C)cc3)cn2-c2ccc(C)cc2)cc1	x	x	18µM*	x	x	u
c1ccc(N2CC3CCc4ccccc4C3=N2)cc1 (centres undefined)	3.2µM*	x	x	u	u	8.5µM*
COc1cccc(NC(=O)c2cccc(Cl)c2)c1	2µM*	x	x	2.5µM*	2.1µM*	3.4µM*
CCOc1cc(/C=N\NC(=O)c2ccc(NC(=O)C(C)(C)C)cc2)ccc1OC(=O)c1ccc(OC)cc1	2%	-3%	3%	6%	9%	7%
Cc1c(O)ccc2c(CC(=O)N[C@@H](Cc3ccccc3)C(=O)O)cc(=O)oc12	-1%	x	x	-3%	0%	2%
COC(=O)c1ccc(NC(=O)C(=O)N2CCCC2)cc1	u	-10%	u	2.8µM*	u	21µM*
O=C(NCc1ccc(F)cc1)C1CCN(S(=O)(=O)c2ccc3c(c2)CCCN3C(=O)C2CCC2)CC1	x	x	x	x	x	-10%
CCN(CC)c1ccc(/C=N/NC(=O)c2ccc(Br)o2)cc1	3.2µM*	-1%	11µM*	2.2µM*	u	3µM*
OCC[C@H]1C[C@H](O)[C@@H](O)[C@@]2(CCCc3ccccc3O2)O1	-4%	x	x	-1%	3%	0%
Oc1ccc(-c2cn3ccccc3n2)cc1O	u	x	x	27%	13µM*	12µM*
Clc1cccc(-n2ncc3c(NC4CCCCC4)ncnc32)c1	x	x	x	x	x	4.8µM*
O=c1c2sc3ccccc3c2n(Cc2ccc(F)cc2)c(=O)n1Cc1ccco1	x	x	-6%	x	x	0%
O=C(CN1CCN(c2ccccc2O)CC1)Nc1ccc2c(c1)CCC2	-3%	x	x	1%	1%	1%
O=C(CSc1nnc(-c2ccco2)o1)c1ccc[nH]1	2.2µM*	-4%	18µM*	u	u	u
O=C(Nc1nccs1)c1ccc(-c2ccccc2[N+](=O)[O-])o1	2µM*	x	x	2.8µM*	u	4.3µM*
CC(=O)N1CCN(C(=S)Nc2ccc(SC(F)F)cc2)CC1	0%	2%	u	-7%	-2%	-7%
O=C(COc1ccc(F)cc1F)N1CCCCCCC1	12%	x	x	8%	2%	-2%
COc1ccc2c(c1)OC/C(=C/c1ccc(O)c(O)c1)C2=O	x	-2%	3%	x	x	x
O=C(N/N=C/c1ccccc1)c1cc(-c2ccc3c(c2)OCO3)n[nH]1	-2%	-1%	15%	-5%	2%	-5%
CCN(CCO)c1ccc(N=Nc2cc(C)[nH]n2)cc1	u	x	x	u	u	0.27µM*

Bioassay records (PubChem)
